# HT1080NT lethal: kills 2HG-producing HT-1080-NT fibrosarcoma cells. AID 686970. 1.6% of 360,000 active. HT-1080-NT fibrosarcoma viability, CellTiter-Glo ATP luminescence, 48 h. Potency, µM (doses to about 46.1 µM), inactives show at the highest dose activity, negative = less viability, usual class: cytotoxic;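 also: NT is the 2HG producing partner of a matched IDH1 knockdown line; potency is read from the fitted curve at half-maximal effect; 0% = DMSO-treated cells and -100% = media-only wells without cells; nearly all actives have a fitted effect of over 55% in size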
#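 A 48-hour cytotoxicity screen used HT-1080-NT cells plated 2 hours before compound delivery. ATP-based CellTiter-Glo luminescence measured viability, normalized to DMSO and no-cell controls.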
# IL1B secr inh: blocks inflammasome-driven IL-1 beta release | THP-1 LPS/ATP IL-1B secretion, AlphaLISA, 16 h; stronger effect = lower value | activity change, % at 57.5 µM | 4.7% of 360,000 active | AID 743279; in the data active = activity change below about -50%; inconclusive = mostly about -30% to -49%
#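 THP-1 cells pretreated 1 hr with compounds (up to 57.5 uM final), then stimulated with LPS (250 ng/mL final) plus ATP (1.25 mM final); secreted IL-1B measured by AlphaLISA after 16 hr, decreased signal indicating inhibition.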
# TDP1 cell CPT: DT40-hTDP1 cell growth loss with CPT. chicken DT40 Tdp1-/-;hTDP1 cells + 20 nM CPT, ATP luminescence, 48 h. Potency, µM (doses to about 46.2 µM), for inactives: at the top dose activity change, negative = growth inhibition, usual class: inhibitors. 12% of 420,000 active; also: potency is read from the fitted curve at half-maximal effect; nearly all actives have a fitted effect of over 55% in size
#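 Cell growth measured by CellTiter-Glo luminescence after a minimum 48 h, 37 C compound exposure with 20 nM CPT in Tdp1-knockout DT40 cells stably expressing hTDP1, seeded 400/well; qHTS titration format.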
# TDP1 cell noCPT: qHTS for Inhibitors of human tyrosyl-DNA phosphodiesterase 1 (TDP1): qHTS in cells in absence of CPT; DT40 Tdp1-/- hTDP1 cells, no CPT, ATP luminescence, 48 h; Potency, µM (highest dose often 46.2 µM), for the others: at the highest dose activity change, negative = growth inhibition, usual class: inhibitors; 15% of 420,000 active; AID 686978, 2013; also: potency is read from the fitted curve at half-maximal effect; nearly all actives have a fitted effect of over 55% in size
#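 Compound effects on proliferation are scored in DT40 Tdp1-/-;hTDP1 cells in the absence of CPT. ATP levels (CellTiter-Glo luminescence) are recorded after a ≥48 hr, 37 °C incubation.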
# HT1080 IDH1KD tx: kills HT-1080 cells with IDH1 knockdown | HT-1080 IDH1 knockdown viability, ATP luminescence, 48 h | Potency, µM (highest dose often 46.1 µM), inactives show at the highest dose activity, negative = toxicity, actives largely listed as cytotoxic | 2% of 360,000 active | AID 686971;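 also: potency is read from the fitted curve at half-maximal effect; 0% = DMSO wells and -100% = cell-free medium wells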
#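 Cytotoxicity counter-line: IDH1KD HT-1080, 48 h, CellTiter-Glo. Curves classed by r2, magnitude and activity.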
# The depositor's hits bear a star; ? = inconclusive; . = no result shown; ! = not confirmed by another sample; [ ] = remark or other dose. Hits are enriched below; roughly 19% of the tested compounds scored in any of these assays. Unless noted, calls follow the shape of the dose curve; as a rule, active = well fitted curve in the direction sought with a large enough effect; inconclusive = small, poorly fitted or top-dose-only effect, or another doubt; inactive = no such curve, though single readings can be large; an effect the other way counts as inactive or inconclusive. Unless noted, % is scaled to controls: 0 for no effect and ±100 for the full control effect.
SMILES,HT1080NT lethal,IL1B secr inh,TDP1 cell CPT,TDP1 cell noCPT,HT1080 IDH1KD tx
CCCCNc1cc(C)nc(NCc2ccccc2)n1,26µM*,-98*,9.2µM*,5.8µM*,23µM*
CC12CCC(C(=O)Nc3cccc4ccccc34)(C1Br)C2(C)C (centres undefined),-2%,30,?,?,-6%
CC1CCN(c2ccccc2NC(=S)NC(=O)c2ccc(-c3cccc([N+](=O)[O-])c3)o2)CC1,8%,0,?,?,15%
CC(C)CN1C(=O)CSCC1(C)C(=O)NCc1ccccc1 (centres undefined),7%,43,5%,-1%,0%
COc1cccc(NC(=O)C(CCSC)NC(=O)C2CCC(C)CC2)c1 (centres undefined),.,.,1%,-14%,.
COc1ccc(-c2cc(=O)oc3c(C)c(OC(=O)c4cccs4)ccc23)cc1,-7%,-6,3.7µM*,?,-1%
CN(Nc1cccc(Cl)c1)c1cccc(Cl)c1,-25%,-11,?,?,?
CCc1nc(N)c(C#N)c(-c2ccc(F)cc2)c1C,5%,9,-2%,0%,6%
O=C(Cc1cccs1)NC1CC(=O)N(c2ccc(F)cc2)C1 (centres undefined),.,.,-8%,4%,.
O=C(NCC1CCC2(CCN(Cc3cnn(-c4ccc(F)cc4)c3)CC2)O1)c1ccccc1 (centres undefined),.,.,-9%,-27%,.
O=C(COC(=O)c1n[nH]c2ccccc12)NC1CCCCC1,7%,24,-4%,6%,17%
Cc1ccccc1-c1ncc(CN2CCC(CO)(CCCc3ccccc3)CC2)cn1,-17%,-19,?,?,-17%
Clc1ccc(CSc2ncnc3nc[nH]c23)cc1,-12%,-3,?,23µM*,?
CC(C)OCCCNC(=O)c1ccc(CSc2nc3cccnc3n2Cc2ccccc2)cc1,.,.,?,23µM*,.
COc1ccc(CNC(=O)c2nc(SC(C)C)ncc2Cl)cc1,.,.,29µM*,23µM*,.
CCN(C(=O)c1cn(CC)c(=O)c2cc(OC)c(OC)cc12)c1ccccc1F,.,.,-28%,21µM*,.
COc1cc2c(cc1OC)C(=O)N1[C@H]3c4ccccc4OC[C@@H]3[C@H](c3ccccc3)[C@]1(C)C(=O)N2,4%,?,?,15µM*,-15%
O=C(c1ccc(OC2CCN(C/C=C/c3ccccc3)CC2)cc1)N1CCCCC1,-21%,?,?,?,-6%
O=C(Nc1ccccc1)c1cccnc1NCCc1ccccc1,-2%,-8,?,16µM*,5%
Cc1nc2ccccc2c(=O)n1/N=C/c1c(O)ccc2ccccc12,?,57,?,18µM*,?
CCc1noc(C)c1C(=O)Nc1nc(-c2ccc(OC)cc2)cs1,-9%,32,?,13µM*,-17%
O=C(CSc1ccccn1)NC1CCCc2c1cnn2-c1ccccc1F (centres undefined),-4%,24,-26%,16µM*,-5%
Cc1nc2ccccc2c(=O)n1/N=C/c1c(O)ccc2oc3c(c12)CCCC3,0%,31,21µM*,18µM*,-14%
Cc1cc2c(n1-c1ccc(C(=O)NCc3ccc(OC(C)C)cc3)cc1)CCCC2,.,.,26µM*,16µM*,.
COc1ccc(OC)c(/C=C/C(=O)OCC(=O)N2C(C)CCCC2C)c1 (centres undefined),-5%,-28,?,10µM*,9%
SMILES,HT1080NT lethal,IL1B secr inh,TDP1 cell CPT,TDP1 cell noCPT,HT1080 IDH1KD tx
Cn1nccc1C(=O)NCC1CCC2(CCN(Cc3cccc4ncccc34)CC2)O1 (centres undefined),.,.,-1%,-22%,.
OCCCn1c(C2CCCN2c2nc(-c3ccc(Cl)cc3)cs2)nc2cc(Cl)c(N3CCCCC3)cc21 (centres undefined),0%,23,?,?,4%
OC(COc1ccc(Cl)cc1Cl)CN1CCc2ccccc2C1 (centres undefined),?,-22,?,?,?
C=CCn1c(C)cc(C(=O)COC(=O)c2ccc(N)c([N+](=O)[O-])c2)c1C,1%,-7,18µM*,16µM*,-7%
Cc1ccc(OCC(=O)N(Cc2ccco2)Cc2ccc(C)o2)cc1,.,.,16µM*,16µM*,.
CCN(CC)C(=O)c1ccc(Nc2nnc(-c3ccc(C)c(S(=O)(=O)NC)c3)c3ccccc23)cc1,.,.,26µM*,21µM*,.
